For experiment [1], the target named is mouse Estrogen Receptor alpha (Era), Esr1 (gene 13982) (UniProt P19785). Nature of the experiment: NVS_NR_mERa: NovaScreen (NVS) Nuclear Receptor Binding Assay for mouse Estrogen Receptor alpha (Era) (AID 2283378).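 Further: hit means loss of bound radioligand signal relative to DMSO.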 The method in brief: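 Cell-free radioligand competitive displacement binding, read by filter-based scintillation counting 18 h after dosing. Primary screen run in duplicate at 25 uM, actives retested in concentration series; loss of signal versus DMSO.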
Sequence of mouse Estrogen Receptor alpha (Era), Esr1 (gene 13982) (P19785 whole entry, looked up): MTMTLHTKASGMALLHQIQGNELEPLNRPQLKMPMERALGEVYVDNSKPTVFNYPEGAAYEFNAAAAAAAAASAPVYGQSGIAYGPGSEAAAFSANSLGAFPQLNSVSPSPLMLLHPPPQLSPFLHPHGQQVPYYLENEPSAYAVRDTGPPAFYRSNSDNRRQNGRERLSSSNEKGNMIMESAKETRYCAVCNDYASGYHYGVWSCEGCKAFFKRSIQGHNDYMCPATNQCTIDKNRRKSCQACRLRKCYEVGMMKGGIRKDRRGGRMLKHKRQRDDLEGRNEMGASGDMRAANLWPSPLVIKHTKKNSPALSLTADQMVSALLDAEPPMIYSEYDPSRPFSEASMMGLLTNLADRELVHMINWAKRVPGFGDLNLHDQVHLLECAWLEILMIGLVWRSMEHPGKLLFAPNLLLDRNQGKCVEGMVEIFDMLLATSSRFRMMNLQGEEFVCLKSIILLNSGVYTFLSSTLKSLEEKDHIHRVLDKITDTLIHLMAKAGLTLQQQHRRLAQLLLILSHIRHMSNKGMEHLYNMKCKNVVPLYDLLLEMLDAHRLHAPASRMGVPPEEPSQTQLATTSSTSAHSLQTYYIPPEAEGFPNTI

Experiment [2] addresses Estrogen receptor beta (Homo sapiens) (UniProt Q92731). The experiment is described as follows: OT_ER_ERbERb_1440: Odyssey Thera (OT) 24-hour HEK293T Protein-Complementation Assay for Estrogen Receptor-beta/-beta Homodimer (AID 2283380).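 Further: fluorescence gain from ER beta LBD homodimer complementation read by laser scanning cytometry; scored as signal increase over DMSO baseline for both agonists and antagonists.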 The method in brief:
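Fluorescence increase, nuclear for agonists or whole-cell for antagonists, relative to DMSO vehicle, quantified by laser scanning cytometer after fixation and Draq5 staining. Readout from 24 h treatment of HEK293T cells carrying complementation-paired ER beta LBD (aa 310-547).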

For experiment [3], the target named is Estrogen receptor (Homo sapiens) (UniProt P03372). Nature of the experiment: OT_ERa_GFPERaERE_0480: Odyssey Thera (OT) 8-hour HeLa Transcription Induction Assay for Estrogen Receptor (AID 2283381; active means hit-call score of the fitted dose curve at least 0.9, where 1 is the maximum; inactive means score below 0.9). Summed up:
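HeLa cells dosed with compound and imaged by fluorescence microscopy at 8 h; GFP induction from an ERE reporter quantified by high-content image analysis and fitted as gain of signal against DMSO baseline.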

Experiment [4] addresses Bile acid receptor (Homo sapiens) (UniProt Q96RI1). Nature of the experiment: OT_FXR_FXRSRC1_0480: Odyssey Thera (OT) 8-hour HEK293T Protein-Complementation Assay for Farnesoid X receptor/SRC-1 Co-activator (AID 2283383). Summed up:
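HEK293T cells expressing FXR and SRC-1 fused to reporter fragments were dosed with compound for 8 h; fluorescence from the reconstituted reporter marked co-activator recruitment. Gain of signal was fitted against the DMSO baseline.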

For experiment [5], the target named is Agonist Androgen Response Element (ARE), AR (gene 367) (UniProt P10275). Nature of the experiment: OT_AR_ARELUC_AG_1440: Odyssey Thera (OT) 24-hour CHO-K1 Luciferase Assay for Agonist Androgen Response Element (ARE) (AID 2283379). Summed up:
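Agonist mode, 24 h exposure in CHO-K1 ARE-luciferase cells; values reflect luminescence induction over vehicle.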

Experiment [6] addresses human Norepinephrine Transporter (NET), SLC6A2 (gene 6530) (UniProt P23975). Nature of the experiment: NVS_TR_hNET: NovaScreen (NVS) Transporter Assay for human Norepinephrine Transporter (NET) (AID 2283377).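 Further: cell-free membrane protein extracted from CHO cells expressing human NET.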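 On AC50: displacement of radioligand from human NET seen as loss of scintillation signal.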 Summed up: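 Scintillation counts of filter-retained radioligand served as the readout, taken 1 h post-dosing in a cell-free CHO-derived system. Test chemicals ran first at 25 uM in duplicate; confirmed hits were retested across concentrations.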

Our source for the AC50 and outcome values is PubChem BioAssay (EPA / NIEHS).

Results filed as inconclusive are left out. Some compounds were tested as several samples or in several runs, with calls that do not always agree. Activity calls are given as the source filed them. How the source made its calls, unless noted: active means hit-call score of the fitted dose curve at least 0.9, where 1 is the maximum; inconclusive means response in the unintended direction; inactive means score below 0.9.

Sequence of Bile acid receptor (Homo sapiens) (Q96RI1 whole entry, looked up, the tested form may be a part): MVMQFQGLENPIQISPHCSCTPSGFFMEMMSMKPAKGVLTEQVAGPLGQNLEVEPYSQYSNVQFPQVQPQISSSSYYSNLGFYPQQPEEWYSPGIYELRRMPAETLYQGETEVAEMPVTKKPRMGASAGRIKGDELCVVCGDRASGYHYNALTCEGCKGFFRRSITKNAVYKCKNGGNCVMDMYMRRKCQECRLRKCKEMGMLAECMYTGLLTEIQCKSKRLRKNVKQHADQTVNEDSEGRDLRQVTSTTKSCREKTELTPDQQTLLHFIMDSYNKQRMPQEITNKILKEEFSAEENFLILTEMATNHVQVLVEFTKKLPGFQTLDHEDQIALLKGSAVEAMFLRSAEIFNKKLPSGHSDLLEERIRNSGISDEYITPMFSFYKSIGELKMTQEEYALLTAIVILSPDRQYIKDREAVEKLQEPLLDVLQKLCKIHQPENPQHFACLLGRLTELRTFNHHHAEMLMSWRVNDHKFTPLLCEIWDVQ
Sequence of Estrogen receptor (Homo sapiens) (P03372 whole entry, looked up): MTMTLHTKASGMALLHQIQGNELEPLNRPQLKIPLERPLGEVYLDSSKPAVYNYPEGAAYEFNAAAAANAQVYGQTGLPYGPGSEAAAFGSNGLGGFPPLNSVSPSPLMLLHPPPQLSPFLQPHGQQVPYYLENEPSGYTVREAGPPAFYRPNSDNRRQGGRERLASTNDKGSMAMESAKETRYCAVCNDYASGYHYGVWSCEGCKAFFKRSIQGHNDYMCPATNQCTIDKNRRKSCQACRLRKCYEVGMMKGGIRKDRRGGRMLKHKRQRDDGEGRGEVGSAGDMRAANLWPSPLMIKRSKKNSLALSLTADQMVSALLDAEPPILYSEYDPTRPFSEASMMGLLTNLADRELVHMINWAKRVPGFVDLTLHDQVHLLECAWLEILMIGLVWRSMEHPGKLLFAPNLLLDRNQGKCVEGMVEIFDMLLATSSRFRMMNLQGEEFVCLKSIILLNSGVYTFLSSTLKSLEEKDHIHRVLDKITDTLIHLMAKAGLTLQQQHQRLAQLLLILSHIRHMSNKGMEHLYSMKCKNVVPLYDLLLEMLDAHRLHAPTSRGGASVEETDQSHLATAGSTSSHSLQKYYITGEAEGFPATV
Sequence of human Norepinephrine Transporter (NET), SLC6A2 (gene 6530) (P23975 whole entry, looked up): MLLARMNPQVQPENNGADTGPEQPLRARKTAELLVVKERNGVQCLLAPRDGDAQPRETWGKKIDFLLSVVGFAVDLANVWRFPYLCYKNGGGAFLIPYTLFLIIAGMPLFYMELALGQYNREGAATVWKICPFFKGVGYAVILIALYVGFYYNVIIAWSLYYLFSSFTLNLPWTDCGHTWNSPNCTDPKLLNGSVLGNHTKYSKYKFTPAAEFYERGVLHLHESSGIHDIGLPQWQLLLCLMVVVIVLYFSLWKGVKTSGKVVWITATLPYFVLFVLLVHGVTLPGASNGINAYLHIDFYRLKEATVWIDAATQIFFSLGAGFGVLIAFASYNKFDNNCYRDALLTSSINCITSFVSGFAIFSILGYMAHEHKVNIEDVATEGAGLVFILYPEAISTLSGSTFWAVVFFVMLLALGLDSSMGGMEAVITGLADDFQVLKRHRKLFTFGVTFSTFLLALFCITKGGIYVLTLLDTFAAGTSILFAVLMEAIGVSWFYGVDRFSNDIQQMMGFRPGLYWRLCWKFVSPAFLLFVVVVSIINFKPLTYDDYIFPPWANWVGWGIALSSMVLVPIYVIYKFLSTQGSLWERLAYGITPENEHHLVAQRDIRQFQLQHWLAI
Sequence of Estrogen receptor beta (Homo sapiens) (Q92731 whole entry, looked up, the tested form may be a part): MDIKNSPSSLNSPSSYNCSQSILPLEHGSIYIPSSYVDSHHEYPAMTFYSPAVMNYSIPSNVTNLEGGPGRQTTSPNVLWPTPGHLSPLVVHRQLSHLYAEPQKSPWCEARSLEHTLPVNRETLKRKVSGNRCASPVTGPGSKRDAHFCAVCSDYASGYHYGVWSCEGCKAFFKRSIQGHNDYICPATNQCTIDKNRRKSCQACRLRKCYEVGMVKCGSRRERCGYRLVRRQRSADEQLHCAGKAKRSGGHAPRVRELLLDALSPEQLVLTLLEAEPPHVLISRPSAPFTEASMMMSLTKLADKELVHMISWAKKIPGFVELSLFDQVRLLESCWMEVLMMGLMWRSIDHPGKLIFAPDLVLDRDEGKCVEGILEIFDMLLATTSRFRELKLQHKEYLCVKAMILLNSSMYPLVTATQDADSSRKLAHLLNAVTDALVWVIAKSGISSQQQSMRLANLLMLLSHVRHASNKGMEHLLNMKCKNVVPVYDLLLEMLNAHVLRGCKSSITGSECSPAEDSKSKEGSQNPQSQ
Sequence of Agonist Androgen Response Element (ARE), AR (gene 367) (P10275 whole entry, looked up): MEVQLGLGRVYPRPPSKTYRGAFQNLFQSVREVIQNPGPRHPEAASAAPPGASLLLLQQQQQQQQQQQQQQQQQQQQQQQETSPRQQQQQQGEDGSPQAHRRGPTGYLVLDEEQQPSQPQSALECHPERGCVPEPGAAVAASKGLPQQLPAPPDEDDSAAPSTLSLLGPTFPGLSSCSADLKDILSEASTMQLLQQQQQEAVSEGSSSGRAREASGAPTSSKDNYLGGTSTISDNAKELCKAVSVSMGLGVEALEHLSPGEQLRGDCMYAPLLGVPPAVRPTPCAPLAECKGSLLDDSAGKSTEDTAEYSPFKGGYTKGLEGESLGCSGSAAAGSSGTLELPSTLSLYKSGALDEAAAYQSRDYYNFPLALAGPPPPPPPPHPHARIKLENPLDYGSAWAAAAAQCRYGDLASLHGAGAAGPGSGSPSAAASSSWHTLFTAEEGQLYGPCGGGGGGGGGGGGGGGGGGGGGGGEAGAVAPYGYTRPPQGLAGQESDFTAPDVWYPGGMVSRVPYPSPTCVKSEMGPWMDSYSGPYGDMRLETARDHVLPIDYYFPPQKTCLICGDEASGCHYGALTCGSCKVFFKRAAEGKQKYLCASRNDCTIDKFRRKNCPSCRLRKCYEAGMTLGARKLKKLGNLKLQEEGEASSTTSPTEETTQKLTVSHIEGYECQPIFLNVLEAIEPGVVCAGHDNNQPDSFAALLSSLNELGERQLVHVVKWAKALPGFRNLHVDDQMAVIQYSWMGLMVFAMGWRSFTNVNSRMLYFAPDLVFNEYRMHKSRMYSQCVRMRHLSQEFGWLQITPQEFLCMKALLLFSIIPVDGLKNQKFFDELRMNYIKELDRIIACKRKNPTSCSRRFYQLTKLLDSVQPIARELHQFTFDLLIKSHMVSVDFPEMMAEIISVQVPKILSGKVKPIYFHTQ

As a reminder, the AC50 is the midpoint of the concentration-response curve, whichever way the signal moves. With `Nc1cc(Cl)c(-c2cc(Cl)c(N)cc2Cl)cc1Cl`, in experiment [1], the AC50 is 0.389 µM (active). For the compound `C[C@]12CC[C@@H]3c4ccc(O)cc4CC[C@H]3[C@@H]1CC[C@@H]2OC(=O)CCC1CCCC1`, the AC50 in experiment [1] was 0.0452 µM (active). Take `CCCCc1oc2ccccc2c1C(=O)c1cc(I)c(OCCN(CC)CC)c(I)c1`: the compound was called inactive in experiment [2] and in experiment [3]. Besides, the AC50 in experiment [4] is 9.16 µM (active).

Regarding `COc1cc([N+](=O)[O-])ccc1N`, the compound was called inactive in experiment [5], in experiment [3] and in experiment [4]. The AC50 in experiment [2] is 28.4 µM (active). On to `C=Cc1ccc(O)c(OC)c1`, for which the AC50 in experiment [6] was 19.1 µM (active). In the case of `NCCN`, in experiment [3], the result was inactive. `Cc1[nH]nc2c1N=C(c1ccccc1Cl)c1cc([N+](=O)[O-])ccc1N2`: the call in experiment [2] was inactive. Also, the half-maximal activity concentration (AC50) in experiment [4] was 1.06 µM (active). For the compound `CCc1ccccc1O`, the result in experiment [2], in experiment [3] and in experiment [4] was inactive.

On to `CC(C)(C)c1ccc(O)c(O)c1`, for which, in experiment [6], the AC50 was 18.4 µM (active) and the outcome was inactive.

Take `NS(=O)(=O)O`: in experiment [2], the outcome was inactive.
